According to PubChem BioAssay (NCI):
This is part of a sample that, as a whole, favours compounds with a hit. Of some 79,000 tested, about 15% had one in any assay. Activity calls are given as the source filed them. Rule as the data show it: active = growth inhibition above about 70%; inactive = the rest.

Key:
[1] = NCI Yeast Anticancer Drug Screen. Data for the rad50 strain (AID 155);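 also: 0% = growth of vehicle-only cultures of the same strain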; settings: S. cerevisiae rad50 strain growth inhibition, hits give high values
Summary of the method: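 Readout: growth inhibition relative to vehicle-treated cultures. Compound exposure was carried out in a genetically defined yeast strain deficient in DNA damage repair.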

[2] = NCI Yeast Anticancer Drug Screen. Data for the mec2-1 strain (AID 157); settings: S. cerevisiae mec2-1 strain, hits give high values
Summary of the method: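 Vehicle-treated cultures served as reference for growth inhibition of compound-exposed mec2-1 yeast.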

[3] = NCI Yeast Anticancer Drug Screen. Data for the sgs1 mgt1 strain (AID 161);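 also: 0% = growth of cultures given vehicle only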; settings: S. cerevisiae sgs1 mgt1 strain, hits give high values
Summary of the method: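 Mutant yeast exposed to compound; growth scored against vehicle-only wells.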

[4] = NCI Yeast Anticancer Drug Screen. Data for the cln2 rad14 strain (AID 165);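 also: 0% = growth equal to vehicle treated cultures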; settings: S. cerevisiae cln2 rad14 strain, hits give high values
Summary of the method: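 Each compound was tested on cln2 rad14 yeast. Inhibition of growth was calculated against vehicle-exposed controls.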

[5] = NCI Yeast Anticancer Drug Screen. Data for the bub3 strain (AID 167); settings: S. cerevisiae bub3 mutant strain, hits give high values
Summary of the method: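 Readout: yeast growth inhibition, expressed relative to vehicle-only wells. The test organism is a mutant strain from a panel with lesions in DNA repair or checkpoint genes.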

[6] = NCI Yeast Anticancer Drug Screen. Data for the mlh1 rad18 strain (AID 175); settings: S. cerevisiae mlh1 rad18 strain growth inhibition, hits give high values
Summary of the method: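 Vehicle-treated cultures served as the reference for growth inhibition in a yeast strain carrying DNA damage repair alterations exposed to each compound.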

[7] = at 5.0 µM (retest, dose inferred, filed as 0.5)
[8] = at 50.0 µM (retest, dose inferred, filed as 5.0)

Measured: growth inhibition

CC1=C/C(=C(/c2ccc(O)c(C)c2)c2ccccc2C(=O)O)C=CC1=O
active: [1]; [8] 99% | [1]; at 50.0 µM 99% | [2]; [8] 99% | [2]; at 50.0 µM 99.5% | [3]; [8] 99% | [3]; at 50.0 µM 99.1% | [4]; [8] 98% | [4]; at 50.0 µM 99.1% | [5]; [8] 99% | [5]; at 50.0 µM 99.2% | [6]; [8] 99% | [6]; at 50.0 µM 99%
inactive: [1]; [7] -13% | [2]; [7] -3% | [3]; [7] -9% | [4]; [7] -28% | [5]; [7] -8% | [6]; [7] 6%

[Cl][Ge]([c]1ccccc1)[c]1ccccc1.[Cl][Ge]([c]1ccccc1)[c]1ccccc1
inactive: [1]; [7] 22% | [1]; at 50.0 µM 33.4% | [2]; [7] 19% | [2]; at 50.0 µM 41.5% | [3]; [7] 23% | [3]; at 50.0 µM 55.1% | [4]; [7] 4% | [4]; at 50.0 µM -4.65% | [5]; [7] 16% | [5]; at 50.0 µM 34.5% | [6]; [7] 12%
active: [1]; [8] 73% | [2]; [8] 79% | [3]; [8] 80% | [4]; [8] 70% | [5]; [8] 80% | [6]; [8] 78% | [6]; at 50.0 µM 76.3%

CC(=O)Oc1ccc(-c2ccccc2)cc1Br
active: [1]; [8] 99% | [1]; at 50.0 µM 93.6% | [2]; [8] 98% | [2]; at 50.0 µM 96.2% | [3]; [8] 97% | [3]; at 50.0 µM 91.5% | [4]; [8] 95% | [4]; at 50.0 µM 85.1% | [5]; [8] 98% | [5]; at 50.0 µM 94.2% | [6]; [8] 99% | [6]; at 50.0 µM 98.1%
inactive: [1]; [7] 8% | [2]; [7] -27% | [3]; [7] 6% | [4]; [7] 7% | [5]; [7] 10% | [6]; [7] 11%

Nc1ccccc1Nc1c([N+](=O)[O-])cc(C(F)(F)F)cc1[N+](=O)[O-]
inactive: [1]; [7] 53% | [2]; [7] 41% | [2]; [8] 55% | [3]; [7] 48% | [3]; [8] 69% | [4]; [7] 42% | [4]; [8] 55% | [5]; [7] 46% | [5]; [8] 61% | [6]; [7] 51%
active: [1]; [8] 78% | [1]; at 50.0 µM 89.2% | [2]; at 50.0 µM 92.3% | [3]; at 50.0 µM 92.7% | [4]; at 50.0 µM 85.5% | [5]; at 50.0 µM 91.4% | [6]; [8] 76% | [6]; at 50.0 µM 90.5%

CCCCCc1cc(Cl)cc(Cl)c1O
inactive: [1]; [7] -5% | [1]; [8] 45% | [1]; at 50.0 µM 60.1% | [2]; [7] -23% | [2]; [8] 0% | [2]; at 50.0 µM 10.1% | [3]; [7] -5% | [3]; [8] 26% | [3]; at 50.0 µM 67.5% | [4]; [7] 0% | [4]; [8] -6% | [4]; at 50.0 µM -13.2% | [5]; [7] -22% | [5]; [8] -22% | [5]; at 50.0 µM 9.05% | [6]; [7] -3% | [6]; [8] 18% | [6]; at 50.0 µM 62.1%

CCCCCCCCCCCCCCCC[N+](C)(C)CC(=O)O
active: [1]; [8] 92% | [2]; [8] 98% | [3]; [8] 97% | [4]; [8] 94% | [4]; at 50.0 µM 88.4% | [5]; [8] 96% | [5]; at 50.0 µM 99% | [6]; [8] 97%
inactive: [1]; [7] 6% | [1]; at 50.0 µM -12.2% | [2]; [7] 7% | [2]; at 50.0 µM 1.2% | [3]; [7] 19% | [3]; at 50.0 µM -1.4% | [4]; [7] 2% | [5]; [7] 0% | [6]; [7] 5% | [6]; at 50.0 µM 7.85%

COc1cc[c]([Sn]([c]2ccc(OC)cc2)([c]2ccc(OC)cc2)[c]2ccc(OC)cc2)cc1
inactive: [1]; [7] 1% | [1]; [8] 1% | [2]; [7] 6% | [2]; [8] 6% | [3]; [7] -5% | [3]; [8] -5% | [4]; [7] -9% | [4]; [8] -9% | [5]; [7] 6% | [5]; [8] 6% | [6]; [7] -14% | [6]; [8] -14%
active: [1]; at 50.0 µM 80.5% | [2]; at 50.0 µM 85.3% | [3]; at 50.0 µM 80.8% | [4]; at 50.0 µM 85.8% | [5]; at 50.0 µM 82.3% | [6]; at 50.0 µM 78.8%

O=C1C(c2c[nH]c3ccccc23)=Nc2ccc(Br)cc21
active: [1]; at 50.0 µM 86.8% | [3]; at 50.0 µM 73% | [5]; at 50.0 µM 90% | [6]; at 50.0 µM 83.7%
inactive: [1]; [7] 19% | [1]; [8] 33% | [2]; [7] 26% | [2]; [8] 35% | [2]; at 50.0 µM 61.4% | [3]; [7] 25% | [3]; [8] 29% | [4]; [7] 15% | [4]; [8] 34% | [4]; at 50.0 µM 53.5% | [5]; [7] 45% | [5]; [8] 53% | [6]; [7] 24% | [6]; [8] 35%

C=C(C)C1(C(=O)OCC(Cl)(Cl)Cl)NC(=O)C(NC(=O)COc2ccccc2)=CO1 (configuration not stated)
inactive: [1]; [7] 26% | [1]; [8] 66% | [2]; [7] 4% | [2]; [8] 68% | [3]; [7] 8% | [3]; [8] 56% | [4]; [7] 6% | [4]; [8] 31% | [4]; at 50.0 µM 61.1% | [5]; [7] 3% | [5]; [8] 44% | [6]; [7] 3% | [6]; [8] 51%
active: [1]; at 50.0 µM 94.8% | [2]; at 50.0 µM 86.8% | [3]; at 50.0 µM 94.5% | [5]; at 50.0 µM 85% | [6]; at 50.0 µM 93%
